The whole screen tested about 5,500 compounds, of which about 2,000 (36%) were called active. Not shown: some 18% with an inconclusive outcome. Cut-off read from the data, not from the text of the source: active = normalized growth mostly below about 0.91 (no sharp cut-off); inconclusive = no clear call, values can overlap the other calls; inactive = mostly above about 0.92. The list shows a part of the results.
Test: chemical genetic growth profiling, strain panel (AID 1159580);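 note: tested at 20 µM; growth read once vehicle control cultures reached saturation at 30 °C; 1 = growth at the plate median or of vehicle wells; lower values mean less growth of the strain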
Settings: growth OD
[1] = S. cerevisiae deletion strains, locus YAL013W, strain DEP1, hits give low values
[2] = S. cerevisiae deletion strains, locus YBR229C, strain ROT2, hits give low values
[3] = S. cerevisiae deletion strains, locus YCL061C, strain MRC1, hits give low values
[4] = S. cerevisiae deletion strains, locus YDL101C, strain DUN1, hits give low values
[5] = S. cerevisiae deletion strains, locus YDR150W, strain NUM1, hits give low values
[6] = S. cerevisiae deletion strains, locus YEL061C, strain CIN8, hits give low values
[7] = S. cerevisiae deletion strains, locus YGR078C, strain PAC10, hits give low values
[8] = S. cerevisiae deletion strains, locus YGR229C, strain SMI1, hits give low values
[9] = S. cerevisiae deletion strains, locus YHR030C, strain SLT2, hits give low values
[10] = S. cerevisiae deletion strains, locus YHR087W, strain rtc3, hits give low values
[11] = S. cerevisiae deletion strains, locus YJR043C, strain POL32, hits give low values
[12] = S. cerevisiae deletion strains, locus YJR075W, strain HOC1, hits give low values
[13] = S. cerevisiae deletion strains, locus YKL190W, strain CNB1, hits give low values
[14] = S. cerevisiae deletion strains, locus YLR039C, strain RIC1, hits give low values
[15] = S. cerevisiae deletion strains, locus YLR058C, strain SHM2 (second series), hits give low values
[16] = S. cerevisiae deletion strains, locus YLR085C, strain ARP6, hits give low values
[17] = S. cerevisiae deletion strains, locus YLR262C, strain YPT6, hits give low values
[18] = S. cerevisiae deletion strains, locus YML094W, strain GIM5, hits give low values
[19] = S. cerevisiae deletion strains, locus YMR219W, strain ESC1, hits give low values
[20] = S. cerevisiae deletion strains, locus YMR263W, strain SAP30, hits give low values
[21] = S. cerevisiae deletion strains, locus YMR307W, strain GAS1, hits give low values
[22] = S. cerevisiae deletion strains, locus YNL128W, strain TEP1, hits give low values
[23] = S. cerevisiae deletion strains, locus YNL153C, strain GIM3, hits give low values
[24] = S. cerevisiae deletion strains, locus YNL298W, strain CLA4 (second series), hits give low values
[25] = S. cerevisiae deletion strains, locus YNL322C, strain KRE1, hits give low values
[26] = S. cerevisiae deletion strains, locus YNR030W, strain Alg12, hits give low values
[27] = S. cerevisiae deletion strains, locus YPL055C, strain LGE1, hits give low values
[28] = S. cerevisiae deletion strains, locus YPL241C, strain CIN2, hits give low values
[29] = S. cerevisiae deletion strains, locus YPR135W, strain CTF4, hits give low values
[30] = S. cerevisiae deletion strains, locus YDL134C, strain PPH21, hits give low values
[31] = S. cerevisiae deletion strains, locus YAL040C, strain CLN3, hits give low values
[32] = S. cerevisiae deletion strains, locus YCL061C, strain MRC1 (second series), hits give low values
[33] = S. cerevisiae deletion strains, locus YDR363W, strain ESC2, hits give low values
[34] = S. cerevisiae deletion strains, locus YER002W, strain NOP16, hits give low values
[35] = S. cerevisiae deletion strains, locus YNL175C, strain NOP13, hits give low values
[36] = S. cerevisiae deletion strains, locus YNL197C, strain WHI3, hits give low values
[37] = S. cerevisiae deletion strains, locus YNL224C, strain SQS1, hits give low values
[38] = S. cerevisiae deletion strains, locus YOR083W, strain WHI5 (second series), hits give low values

Measured: normalized growth

CC(O)CNc1ccc(C(F)(F)F)cc1[N+](=O)[O-] (centres undefined)
inactive: [1] 1.01 | [2] 1.01 | [3] 1.03 | [4] 1.03 | [5] 1.04 | [6] 0.997 | [7] 1.02 | [8] 0.993 | [9] 0.987 | [10] 1 | [11] 1.02 | [12] 1.04 | [13] 1.02 | [14] 1.08 | [15] 0.998 | [16] 0.989 | [17] 0.985 | [18] 0.947 | [19] 1 | [20] 1.02 | [21] 1.03 | [22] 1.02 | [23] 0.998 | [24] 1.05 | [25] 1 | [26] 0.999 | [27] 0.966 | [28] 1.01 | [29] 1.01

Cc1c(C(=O)NCCNc2ccc(C(F)(F)F)cc2[N+](=O)[O-])cnn1-c1ccc(F)cc1
inactive: S. cerevisiae deletion strains, locus YAR019C, strain CDC15, hits give low values 0.981 | S. cerevisiae deletion strains, locus YBL105C, strain PKC1, hits give low values 0.971 | S. cerevisiae deletion strains, locus YBR135W, strain CKS1, hits give low values 0.974 | S. cerevisiae deletion strains, locus YBR136W, strain MEC1, hits give low values 0.978 | S. cerevisiae deletion strains, locus YBR160W, strain CDC28, hits give low values 0.979 | S. cerevisiae deletion strains, locus YDL017W, strain CDC7, hits give low values 0.982 | S. cerevisiae deletion strains, locus YDL028C, strain MPS1, hits give low values 0.989 | [4] 0.988 | S. cerevisiae deletion strains, locus YDL108W, strain KIN28, hits give low values 0.982 | S. cerevisiae deletion strains, locus YDL132W, strain cdc53, hits give low values 0.978 | S. cerevisiae deletion strains, locus YDL214C, strain PRR2, hits give low values 0.958 | S. cerevisiae deletion strains, locus YDR052C, strain DBF4, hits give low values 0.985 | S. cerevisiae deletion strains, locus YDR054C, strain cdc34, hits give low values 0.956 | S. cerevisiae deletion strains, locus YDR226W, strain ADK1, hits give low values 0.982 | S. cerevisiae deletion strains, locus YDR477W, strain SNF1, hits give low values 0.968 | S. cerevisiae deletion strains, locus YER123W, strain YCK3, hits give low values 0.966 | S. cerevisiae deletion strains, locus YER133W, strain GLC7, hits give low values 0.982 | S. cerevisiae deletion strains, locus YFL009W, strain cdc4, hits give low values 0.98 | S. cerevisiae deletion strains, locus YFL029C, strain CAK1, hits give low values 0.977 | S. cerevisiae deletion strains, locus YFR003C, strain YPI1, hits give low values 0.984 | S. cerevisiae deletion strains, locus YFR019W, strain FAB1, hits give low values 0.973 | S. cerevisiae deletion strains, locus YFR028C, strain CDC14, hits give low values 0.978 | S. cerevisiae deletion strains, locus YGR040W, strain KSS1, hits give low values 0.958 | S. cerevisiae deletion strains, locus YGR052W, strain FMP48, hits give low values 1.06 | S. cerevisiae deletion strains, locus YGR092W, strain DBF2, hits give low values 0.935 | [9] 0.97 | S. cerevisiae deletion strains, locus YHR079C, strain IRE1, hits give low values 0.954 | S. cerevisiae deletion strains, locus YHR082C, strain KSP1, hits give low values 1.01 | S. cerevisiae deletion strains, locus YHR205W, strain SCH9, hits give low values 0.962 | S. cerevisiae deletion strains, locus YIL147C, strain SLN1, hits give low values 0.986 | S. cerevisiae deletion strains, locus YJL095W, strain BCK1, hits give low values 0.978 | S. cerevisiae deletion strains, locus YJL128C, strain PBS2, hits give low values 0.946 | S. cerevisiae deletion strains, locus YJL157C, strain FAR1, hits give low values 0.943 | S. cerevisiae deletion strains, locus YJR016C, strain ILV3, hits give low values 0.984 | S. cerevisiae deletion strains, locus YJR066W, strain TOR1 (second series), hits give low values 0.933 | S. cerevisiae deletion strains, locus YJR066W, strain TOR1, hits give low values 0.999 | S. cerevisiae deletion strains, locus YKL048C, strain ELM1, hits give low values 0.949 | S. cerevisiae deletion strains, locus YKL067W, strain YNK1, hits give low values 0.97 | S. cerevisiae deletion strains, locus YKL101W, strain HSL1, hits give low values 0.947 | S. cerevisiae deletion strains, locus YKL193C, strain SDS22, hits give low values 0.983 | S. cerevisiae deletion strains, locus YKL203C, strain TOR2, hits give low values 1.01 | S. cerevisiae deletion strains, locus YLR113W, strain HOG1, hits give low values 0.904 | S. cerevisiae deletion strains, locus YLR133W, strain CKI1, hits give low values 0.941 | S. cerevisiae deletion strains, locus YLR403W, strain SFP1, hits give low values 0.937 | S. cerevisiae deletion strains, locus YML070W, strain DAK1, hits give low values 0.94 | S. cerevisiae deletion strains, locus YMR001C, strain CDC5, hits give low values 0.985 | S. cerevisiae deletion strains, locus YMR205C, strain PFK2 (second series), hits give low values 0.978 | S. cerevisiae deletion strains, locus YMR277W, strain FCP1, hits give low values 0.991 | S. cerevisiae deletion strains, locus YNL006W, strain LST8, hits give low values 1 | S. cerevisiae deletion strains, locus YNL020C, strain ARK1, hits give low values 0.941 | S. cerevisiae deletion strains, locus YNL161W, strain CBK1, hits give low values 0.975 | S. cerevisiae deletion strains, locus YNL183C, strain NPR1, hits give low values 0.986 | S. cerevisiae deletion strains, locus YNL207W, strain RIO2, hits give low values 0.973 | S. cerevisiae deletion strains, locus YNL222W, strain SSU72, hits give low values 0.974 | S. cerevisiae deletion strains, locus YNL307C, strain MCK1 (second series), hits give low values 0.939 | S. cerevisiae deletion strains, locus YOL078W, strain AVO1, hits give low values 0.986 | S. cerevisiae deletion strains, locus YOL136C, strain PFK27, hits give low values 0.938 | S. cerevisiae deletion strains, locus YOR061W, strain CKA2, hits give low values 0.99 | S. cerevisiae deletion strains, locus YOR119C, strain RIO1, hits give low values 1.01 | S. cerevisiae deletion strains, locus YOR231W, strain MKK1, hits give low values 0.912 | S. cerevisiae deletion strains, locus YOR329C, strain SCD5, hits give low values 0.984 | S. cerevisiae deletion strains, locus YPL031C, strain PHO85, hits give low values 0.96 | S. cerevisiae deletion strains, locus YPL153C, strain RAD53, hits give low values 0.954 | S. cerevisiae deletion strains, locus YPL204W, strain HRR25, hits give low values 0.943 | S. cerevisiae deletion strains, locus YPL209C, strain IPL1, hits give low values 0.979 | S. cerevisiae deletion strains, locus YPL256C, strain CLN2, hits give low values 0.908 | S. cerevisiae deletion strains, locus YPR025C, strain CCL1, hits give low values 0.979 | S. cerevisiae deletion strains, locus YPR106W, strain ISR1, hits give low values 0.965 | S. cerevisiae deletion strains, locus YPR111W, strain DBF20, hits give low values 0.962 | S. cerevisiae deletion strains, strain NNK1, hits give low values 0.971 | S. cerevisiae deletion strains, strain TSCII, hits give low values 0.982

O=C(NCCNc1ccc(C(F)(F)F)cc1[N+](=O)[O-])c1cccs1
active: [9] 0.673 | [16] 0.775 | [18] 0.841 | [27] 0.771
inactive: [1] 0.974 | [2] 0.972 | [3] 0.983 | [4] 0.93 | [5] 0.931 | [6] 0.948 | [7] 0.967 | [8] 0.974 | [10] 0.973 | [11] 0.978 | [12] 0.998 | [14] 0.838 | [15] 0.967 | [17] 0.915 | [19] 0.982 | [20] 1.02 | [23] 0.976 | [24] 0.863 | [25] 0.988 | [26] 0.911 | S. cerevisiae deletion strains, locus YOL006C, strain TOP1, hits give low values 0.778 | [28] 1.13 | [29] 0.743

Cc1cc(C)c(C(=O)NCCNc2ccc(C(F)(F)F)cc2[N+](=O)[O-])c(C)c1
inactive: [1] 0.97 | [2] 0.951 | [3] 0.966 | [4] 0.98 | [30] 0.971 | [5] 0.9 | [7] 0.953 | [8] 1 | S. cerevisiae deletion strains, locus YJL187C, strain SWE1, hits give low values 0.978 | [11] 0.968 | [12] 0.895 | [15] 0.996 | [19] 0.98 | [20] 0.96 | [22] 0.957 | [23] 0.964 | [25] 0.986 | S. cerevisiae strains, strain wild type, hits give low values 0.916
active: [6] 0.862 | [9] 0.259 | [10] 0.89 | [13] 0.794 | [14] 0.473 | [16] 0.331 | [17] 0.58 | [18] 0.817 | [24] 0.785 | [26] 0.652 | [27] 0.687 | [28] 0.846 | [29] 0.55

O=[N+]([O-])c1cc(C(F)(F)F)ccc1NCCCn1ccnc1
inactive: [1] 1.01 | [2] 1.01 | [4] 1.06 | [30] 0.976 | [5] 1.04 | [6] 0.988 | [7] 1.03 | [9] 1.1 | [10] 0.965 | [11] 1.04 | [12] 1.04 | [13] 0.994 | [14] 1.08 | [15] 1 | [16] 1.03 | [17] 1 | [18] 1.01 | [19] 0.991 | [20] 1.03 | [23] 1.04 | [24] 1.01 | [25] 0.98 | [26] 1.01 | [27] 0.991 | [28] 1.03 | [29] 1.07

CCOC(=O)c1ncn2c1[C@@H]1CCCN1C(=O)c1cc(OC)ccc1-2
inactive: [31] 0.938 | [32] 1.01 | [33] 1 | [34] 1.01 | [8] 1.05 | [21] 0.981 | [35] 1.04 | [36] 1.03 | [37] 1.01 | [25] 1.02 | [38] 1.04 | [27] 1.05 | [28] 1.01

CCCN(CCC)[C@@H]1CCc2cccc(O)c2C1
inactive: [31] 1.04 | [32] 0.995 | [5] 0.989 | [33] 0.997 | [34] 0.977 | [7] 0.981 | [8] 1.07 | [12] 1.02 | [20] 1 | [21] 1.03 | [23] 0.953 | [35] 0.998 | [36] 0.974 | [37] 1 | [38] 1.01 | [27] 1.01 | [28] 1

Source: PubChem BioAssay AID1159580 (chemical genetic matrix, 2015)
